Source: PubChem BioAssay AID904 (National Center for Advancing Translational Sciences (NCATS), 2007)
The campaign covered roughly 55,000 compounds. About 530 (0.96%) were called active. A call without a number means that no potency is given here. Roughly 7% stayed inconclusive and do not appear here. The sample holds actives, similar compounds and a random draw of the others, so the mix is not that of the screen. Calls come from the whole dose curve; as a rule, active = well fitted cell-killing curve with a large enough effect; inconclusive = small, poorly fitted or top-dose-only effect; inactive = no such curve, though single readings can be large or run the other way.

Assay: qHTS Screen for Compounds that Selectively Target Cancer Cells with p53 Mutations: Cytotoxicity of p53 Null Cells at the Nonpermissive Temperature; note: nearly all actives have a fitted effect of over 50% in size
Details: H1299 p53-null (neo) cells, 39C, ATPlite viability, 24 h; series mostly up to 46.1 µM
How it was run: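 Luminescent ATP signal reported cell survival after H1299 lines (neo, p53 null; or p53 A138V) received up to 46 uM compound and 24 hr incubation at 39C.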
Potency is the fitted concentration of half-maximal effect.

With `O=C(CSc1nc2c(c(=O)[nH]1)CN(Cc1ccc(F)cc1)CC2)Nc1ccccc1Cl` as the compound, how does the Potency read?
Its Potency is “inactive”.

Which Potency does the source give for `Cc1ccc(NC(=O)CN2C(=O)CC(C)Sc3ccccc32)c(C)c1` (centres undefined) here?
The Potency was “inactive”.

Which Potency does the source give for `CCOc1ccc(NC(=O)c2ncoc2-c2ccco2)cc1` here?
The Potency was 5.01 µM (active).

With `COc1ccc(-c2csc(NC(=O)COC(=O)Cc3ccc(Cl)cc3Cl)n2)cc1` as the compound, how does the Potency read?
The Potency was “inactive”.

Which Potency does the source give for `COc1ccccc1OCC(=O)Nc1nnc2n1CCS2` here?
Its Potency is “inactive”.

With `CCc1ccc(CNC(=O)C2CCN(c3nn4cc(-c5ccc(F)cc5)nc4s3)CC2)cc1` as the compound, how does the Potency read?
Its Potency is “inactive”.

For `Cc1ccc(Nc2c(-c3ccc(C)s3)nc3ccccn23)cc1`, which Potency is on record?
The Potency was “inactive”.

With `Cc1ccc(Cl)cc1NC(=O)CSc1nccn1C` as the compound, how does the Potency read?
Its Potency is “inactive”.

With `CCCCOc1ccc(Cn2c(=O)oc3ccc(C)cc32)cc1OC` as the compound, how does the Potency read?
Its Potency is “inactive”.

Which Potency does the source give for `COc1ccc(CCN2C(=O)C3CC=C(C)CC3C2=O)cc1OC` (centres undefined) here?
Its Potency is “inactive”.

With `Cc1ccc(OCCSc2nc(-c3cccs3)nc3cc(=O)[nH]n23)cc1Cl` as the compound, how does the Potency read?
The Potency was “inactive”.

Which Potency does the source give for `O=C(NCCc1ccc(Cl)cc1)c1ccc2nc(CCc3ccccc3)oc2c1` here?
Its Potency is “inactive”.

Which Potency does the source give for `COc1ccc(CCNC(=O)/C(C#N)=C2\N=C(NC(=O)c3cccs3)c3ccccc32)cc1` here?
Its Potency is “inactive”.

For `CCOc1ccc(C(=O)/C=C/c2cn(CC(O)CN3CCCCCC3)c3ccccc23)cc1` (centres undefined), which Potency is on record?
Its Potency is 12.6 µM (active).

With `CCCS(=O)(=O)Nc1cccc(-c2cn3ccsc3n2)c1` as the compound, how does the Potency read?
Its Potency is “inactive”.

Which Potency does the source give for `Cc1ccc(C)c(N2CCN(CCCNC(=O)Nc3ccc(Cl)cc3)CC2)c1` here?
The Potency was 5.01 µM (active).

Which Potency does the source give for `Cc1cc(C)cc(-n2c(SCC(=O)NCC3CCCO3)nc3c([nH]c4ccccc43)c2=O)c1` (centres undefined) here?
The Potency was “inactive”.

For `Cc1ccccc1CNC(=O)CSc1nnc(C)c2c(C)n(-c3ccccc3)nc12`, which Potency is on record?
Its Potency is “inactive”.

Which Potency does the source give for `CCCn1c(SCC(=O)Nc2ccc(C)c(S(=O)(=O)N3CCOCC3)c2)n[nH]c1=O` here?
The Potency was “inactive”.

Which Potency does the source give for `COc1ccc2c(c1)c(N1CCCC1=O)c(C(=O)Nc1ccccc1C(F)(F)F)n2C` here?
Its Potency is “inactive”.

With `CCc1ccccc1N1C(=O)CN(S(=O)(=O)CC)CC1(C)C(=O)NC1CCCCC1` (centres undefined) as the compound, how does the Potency read?
Its Potency is “inactive”.

With `Cc1ccc(Cl)cc1N1CCN(C(=O)CN2C(=O)COc3ccc(S(=O)(=O)N4CCOCC4)cc32)CC1` as the compound, how does the Potency read?
The Potency was “inactive”.

With `CSc1ccccc1NC(=O)CCS(=O)(=O)c1nc(-c2cccs2)cc(C(F)(F)F)n1` as the compound, how does the Potency read?
Its Potency is “inactive”.

For `Cc1nn2c(=O)cc(COC(=O)c3ccccc3NC(=O)COc3ccccc3C)nc2s1`, which Potency is on record?
Its Potency is “inactive”.

For `COc1cc(OC)c(C(=O)Nc2ccccc2-c2ccccc2)cc1OC`, which activity, negative = cell killing is on record?
Its activity, negative = cell killing is 18.9% [at 1.84 µM] (inactive).

For `CCCCN(CCCNC(=O)c1cc(Nc2ccccc2OC)nc2ccccc12)c1ccccc1`, which Potency is on record?
Its Potency is “inactive”.

Which Potency does the source give for `O=C(Cc1ccc(Cl)cc1)NCC(c1cccs1)S(=O)(=O)c1ccc(Cl)cc1` (centres undefined) here?
The Potency was “inactive”.

With `O=C(COC(=O)CSc1nnc(-c2ccc(Cl)cc2)o1)Nc1cc(Cl)cc(Cl)c1` as the compound, how does the Potency read?
Its Potency is “inactive”.

With `CCN1C(=O)c2ccccc2Sc2ccc(NC(=O)Cc3ccc(OC)cc3)cc21` as the compound, how does the Potency read?
Its Potency is “inactive”.

With `CN(Cc1ccccc1)C(=O)COC(=O)c1ccccc1Nc1ccccc1` as the compound, how does the activity, negative = cell killing read?
The activity, negative = cell killing was -8.55% [at 1.84 µM] (inactive).

Which Potency does the source give for `CC1CCc2noc(NC(=O)c3ccc([N+](=O)[O-])cc3)c2C1` (centres undefined) here?
Its Potency is “inactive”.

For `Cc1ccc(O)c(NC(=O)CCS(=O)(=O)c2nc(-c3ccc4c(c3)OCO4)cc(C(F)(F)F)n2)c1`, which Potency is on record?
Its Potency is “inactive”.

For `Cc1ccc(NC(=O)c2nc(S(=O)(=O)Cc3cccc(C)c3)ncc2Cl)cc1`, which Potency is on record?
Its Potency is 22.4 µM (active).

Which Potency does the source give for `CCOc1ccc(S(=O)(=O)N/N=C(\C)c2ccc(Cl)c(Cl)c2Cl)cc1` here?
The Potency was “inactive”.

Which Potency does the source give for `O=C(Cn1ncc2c3ccccc3n(Cc3ccccc3)c2c1=O)NC1CCCCCC1` here?
Its Potency is “inactive”.

For `Cc1ccccc1CSc1nc2c([nH]c3ccccc32)c(=O)n1C`, which Potency is on record?
Its Potency is “inactive”.

With `O=[N+]([O-])c1ccc(N2CCN(S(=O)(=O)c3ccccc3)CC2)cc1N1CCc2ccccc2C1` as the compound, how does the Potency read?
Its Potency is “inactive”.

With `O=C(Nc1c2c(nc3ccccc13)CCCC2)c1ccccc1Br` as the compound, how does the Potency read?
Its Potency is “inactive”.

For `O=C(N/N=C/c1cccc([N+](=O)[O-])c1)C1CC(=O)N(c2ccc(Br)cc2)C1` (centres undefined), which Potency is on record?
The Potency was “inactive”.
